Compound activity as filed in PubChem.
The entries come from a sample that favours hits as a whole.
Pf Dd2 inh: inhibitors of Plasmodium falciparum Dd2 growth | AID 1347417 | P. falciparum Dd2 growth, SYBR Green, 72 h | 120,000 tested, 4.3% active | Potency, µM (titrated, usually from 28.9 µM), usual class: inhibitors; active = well fitted inhibition curve with a large enough effect; note: nearly all actives have a fitted effect of over 65% in size
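Infected erythrocytes (Dd2, 0.3% parasitemia, 2.5% hematocrit final) are added to compound in RPMI-1640/Albumax II medium, grown 72 h at 37C in low oxygen, then lysed with saponin/Triton-X containing SYBR Green and read by fluorescence.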
Of the large screens only hits and unclear results are named; the others gave an inactive call.

O=C1NCCCc2[nH]c(CCSCc3ccc(Cl)cc3)nc21	none
O=C(NC1CCCN(c2cc(N3CCCC3)ncn2)C1)c1ccsc1 (stereo not drawn)	none
NC(=O)c1cccnc1N1CCOC(CC(c2ccccc2)c2ccccc2)C1 (stereo not drawn)	Pf Dd2 inh 7.94µM
COc1ccccc1C(=O)Nc1ccc2nc(SCC(=O)N(C)c3ccccc3)sc2c1	Pf Dd2 inh 8.9µM
Cc1cn2nc(C(=O)NCC(C)C)cc2c(N2CCCC2)n1	none
Cc1ccc(-c2cc(-c3ccncc3)c3cncn3c2)cn1	none
CCN1CCCC(CN2CCC(Oc3ccccc3OC)(C(=O)O)CC2)C1 (stereo not drawn)	none
CCOCC(=O)N1CCC(N2CC(OCC3CC3)C23CCCCC3)CC1 (stereo not drawn)	Pf Dd2 inh 5µM
Cc1cc(C)n(-c2nc3ccccc3nc2Nc2ccc(Cl)cc2Cl)n1	none
O=C1NC2(CCN(C(=O)OCc3ccccc3)C2)N=C1c1ccncc1 (stereo not drawn)	none
COCC(=O)N[C@H]1CCN2C(=O)c3ccccc3NC(=O)[C@@H]2C1	none
Cc1ccccc1Nc1cc2c(nc1-c1ccccc1)nc(C(=O)NCCN(C)C)n2C	Pf Dd2 inh 7.9µM
COc1cccc(C2=C(C(C)=O)Sc3nnc(C4CCCCC4)n3N2C(C)=O)c1	Pf Dd2 inh 1.3µM
C#CCN(C)Cc1nc(C2(O)CCN(C3CCC3)CC2)cs1	Pf Dd2 inh 10µM
Cc1c(C(=O)N2CCN3C(=O)CNC(=O)C3C2)cnn1-c1ccccn1 (stereo not drawn)	none
OCCNc1cc(N2CCCC(CO)(Cc3ccccc3F)C2)ncn1 (stereo not drawn)	none
CS(=O)(=O)c1ccc(CN2CC[C@@H](c3ccc4ccccc4c3)[C@H](O)C2)cc1	none
COc1ccc(-c2oc3ncn4nc(-c5cccc(C)c5)nc4c3c2-c2ccc(OC)cc2)cc1	none
COc1cccc(CNC(=O)Cn2ccn3nc(-c4ccc(F)cc4)c(CO)c3c2=O)c1OC	none
Cn1c(SCC(=O)Nc2nc3ccccc3s2)ncc(C(=O)Nc2ccccc2)c1=O	none
CCN1c2cc(C(=O)NCc3ccc(Cl)cc3)ccc2C(=O)N2CCCCC21 (stereo not drawn)	Pf Dd2 inh 8.9µM
Cn1nnnc1C1CCCN(C(=O)NCc2ccccc2)C1 (stereo not drawn)	none
Cc1c(C(=O)OC2CCCC2)[nH]c2c1C(=O)CC(c1ccc(Cl)cc1)C2 (stereo not drawn)	none
CCCCCC(=O)N[C@H]1C[C@@H](Cc2cc(COc3ccccc3)on2)C1(C)C	Pf Dd2 inh 11.2µM
COc1ccc(CN2C(=O)COC[C@H]2C(=O)N2CCSCC2)c(OC)c1	none
COc1ccccc1C(=O)N[C@H]1[C@H](O)[C@H](O)C[C@@H]1c1ccc(C(F)(F)F)cc1	none
Cc1ncsc1CN1CCC([C@@H]2CNC[C@H]2CO)CC1	none
Cc1nn(-c2ccc(C(F)(F)F)cc2)c(C)c1[C@@H]1C=C[C@@H](NC(=O)C2CCCCC2)C1	none
CN1CC(C(=O)N2CCCC(c3ccccc3)(c3ccccc3)C2)CC1=O (stereo not drawn)	none
O=C(NCc1cccs1)c1nc(-c2ccsc2)c2ccccn12	none
COCC(=O)N[C@H]1CC[C@]2(C)CC[C@@H]3[C@H](OC(=O)[C@H]3C)[C@H]2[C@@H]1C	none
O=C(Cc1cccc(Cl)c1)N1CCCC(n2cc(-c3nc(-c4ccccc4)no3)nn2)C1 (stereo not drawn)	none
C[C@@H]1CN(C(=O)c2cc(C(F)(F)F)[nH]n2)C[C@@]1(O)C1CCC1	none
CCOC(=O)c1ccc(N2C(=O)c3n[nH]c(-c4cccs4)c3C2c2ccc(C(C)C)cc2)cc1 (stereo not drawn)	none
Cc1ccc(NC(=O)Nc2nnc(N(C)Cc3ccccc3)s2)c(C)c1	none
C=CCN(C)C(=O)[C@H]1CN2CCC1C[C@@H]2Cn1cc(CSc2ccccc2)nn1 (stereo partly drawn)	none
COc1ccccc1NC(=O)C1=C(C)Nc2nnnn2C1c1ccc(C(F)(F)F)cc1 (stereo not drawn)	none
OCC1(Cc2ccc(F)cc2)CCCN(c2nc3ccccc3s2)C1 (stereo not drawn)	none
Cc1cccc(N2CCN(C(=O)C3CCN(S(=O)(=O)c4c(C)noc4/C=C/c4ccccc4F)CC3)CC2)c1C	none
C[C@H]1[C@@H]2[C@H]3OC(=O)[C@@H](C)[C@@H]3CC[C@@]2(C)CC[C@@H]1NC(=O)CC(C)(C)C	Pf Dd2 inh 1.3µM
CC(C)(C)OC(=O)N1CCC(c2c(C(=O)NC3CCCCC3)cnn2-c2cccc(Cl)c2)CC1	Pf Dd2 inh 8.9µM
CCC(=O)Nc1ccc(-c2nnc3n2CCCC3)cc1	none
COc1cccc(CN[C@@H]2CCC[C@@H](C(=O)N3CCN(C)CC3)CC(=O)N(C)C2)c1	none
O=C(c1ccccn1)N1CCN(Cc2ccc(=O)n(CC3CC3)c2)CC1	none
COc1cc(=O)n2c(c1C(=O)NCc1ccccc1C(F)(F)F)CCCC2	none
COCc1cc(C[C@@H]2C[C@H](NC(=O)c3ccnc(Cl)c3)C2(C)C)no1	none
CCCOc1ccccc1C1C(C(=O)Nc2ccccc2)=C(C)Nc2nnnn21 (stereo not drawn)	none
NC(=O)[C@@H]1C[C@H](Oc2cccnc2)CN1C(=O)COc1ccc(F)cc1	none
CCOc1ccc2oc(=O)cc(CN3CCN(c4ccccc4)CC3)c2c1	none
O=c1c(N2CCc3ccccc3C2)csc2ccccc12	none
O=C(Nc1onc2c1CCCC2)c1ccccc1	none
COc1ccccc1C(=O)N1CCC2(CC1)COc1ccccc1C(=O)N2	none
O=C(C1CCCC1)N1CC2(CCN(Cc3ccc(Cl)cc3)C2)Cc2ccccc21 (stereo not drawn)	Pf Dd2 inh 14.1µM
CN1C(=O)C2(CCN(C(=O)CCC3CCCC3)CC2)c2ccccc21	Pf Dd2 inh 5.62µM
COc1ccc(Cl)cc1CN(C)c1cc(C2CC(N)C2)ncn1 (stereo not drawn)	Pf Dd2 inh 10µM
CCOc1ccccc1NC(=O)c1c(NCc2sccc2C)sc2c1CCCCC2	Pf Dd2 inh 13µM
CC1=C[C@@H](CNC(=O)CC(C)(C)CC(=O)O)[C@H](C(C)C)C[C@H]1Cc1nc2ccncc2[nH]1	none
O=S(=O)(NC[C@H]1OC[C@@H](NCc2cccs2)[C@@H]1O)c1ccccc1	none
O=C(C1CC1)N(C1CCOCC1)C1CCN(S(=O)(=O)c2cc(F)cc(F)c2)CC1	none
O=C(N1CCC2(CC1)OCCCC2O)C1(c2ccc(Cl)cc2)CCC1 (stereo not drawn)	none
CNC(=O)[C@@H]1CN(C(=O)Cc2ccc(OC)c(OC)c2)C[C@H]1COC	none
Cc1noc(C)c1CN1CCNc2cnc(OCc3cccnc3)cc2C1	none
CN(C)[C@H]1C[C@@H](Cc2cc(COc3ccccc3)on2)C1(C)C	none
Cc1ccc(-c2nnc(C3CN(C(=O)C4(c5ccccc5)CC4)CC34CCOCC4)o2)cc1 (stereo not drawn)	none
Cc1ccccc1[C@H]1C[C@@H](O)[C@@H](O)[C@@H]1NC(=O)c1ccc(C(F)(F)F)cc1	none
O=C(NCCCN1CCOCC1)c1ccc(N2CC3CC(C2)[C@H]2CCCC(=O)N2C3)nc1 (stereo partly drawn)	none
FC(F)(F)CN1C2CCC1CN(c1ccccn1)C2	none
COc1cccc(C(=O)N2CCC3(CC2)NC(=O)N(Cc2ccccc2)C3=O)c1OC	Pf Dd2 inh 8.91µM
O=C(COc1ccccc1)Nc1sc2c(c1C(=O)Nc1ccccc1)CCCCC2	none
CCOc1cc(=O)n2c(c1C(=O)Nc1cccc(C(C)C)c1)CCCC2	none
CC[C@H]1CN(C(=O)C2CC2)CC[C@H]1CC(=O)N1CCC(C(=O)OC)CC1	none
O=C1NC(=NC2CCCC2)C2(CCCN(Cc3cccnc3)C2)N1c1cccnc1 (stereo not drawn)	none
COc1ccc(CN2Cc3[nH]cnc3C[C@H]2C(=O)NCc2ccc(C#N)cc2)c2ccccc12	none
COc1ccc(/C=C/C(=O)Nc2nc3n(n2)C(c2ccccc2)C=C(c2ccc(Cl)cc2)N3)cc1 (stereo not drawn)	Pf Dd2 inh 5.01µM
COc1ccccc1Nc1ccnc(N2CC3CCC(C2)N3CC(F)(F)F)n1	none
